# Tests used:
# Test in all cases: DAPPL (digital affinity profiling via proximity ligation, sequencing); 10 mM Tris-HCl pH 7.5, 50 mM NaCl, 1 mM DTT, 4% glycerol, room temperature, 30 min; GST-TFs on glutathione beads, 16-mer random dsDNA library, 0.1% formaldehyde crosslink after washing; high values mean tight binding
# FLI1 = biological target: T1, FLI1 (Homo sapiens, UniProt Q01543 1-452); conditions: protein: recombinant; tags: N-terminal GST; dsDNA, one strand shown
# T1 sequence: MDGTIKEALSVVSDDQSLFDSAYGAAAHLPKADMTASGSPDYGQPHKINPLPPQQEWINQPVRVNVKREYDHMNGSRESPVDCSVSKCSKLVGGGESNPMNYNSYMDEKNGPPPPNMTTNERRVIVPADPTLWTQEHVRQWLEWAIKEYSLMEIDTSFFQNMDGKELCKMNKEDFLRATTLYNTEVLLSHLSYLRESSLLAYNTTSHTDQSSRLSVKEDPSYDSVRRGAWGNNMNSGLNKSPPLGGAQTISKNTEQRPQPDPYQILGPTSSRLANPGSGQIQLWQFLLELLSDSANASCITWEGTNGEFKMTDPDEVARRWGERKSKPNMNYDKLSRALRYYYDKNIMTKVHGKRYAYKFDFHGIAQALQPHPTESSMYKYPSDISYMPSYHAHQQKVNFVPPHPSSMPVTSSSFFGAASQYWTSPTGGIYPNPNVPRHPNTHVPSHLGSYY
# Method in brief: (§1)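 Sequencing on an Illumina NextSeq500 followed washing, crosslinking with 0.1% formaldehyde, proximity ligation (BsaI/T4 ligase, 1 h, 37 °C) and PCR amplification of pools that had been incubated for 30 min at room temperature with 200 nmole of a random double-stranded 16-mer DNA library in Tris/NaCl/DTT/glycerol buffer. Each pool held DNA-barcoded human transcription factors, expressed in yeast as GST fusions and captured on glutathione beads, plus a tag-only sample. Binding signal is a hexamer's read frequency for a factor divided by its frequency in the tag-only sample.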
# ELK1 = biological target: T2, ELK1 (Homo sapiens, UniProt P19419 1-428); conditions: protein: recombinant; tags: N-terminal GST; dsDNA, one strand shown
# T2 sequence: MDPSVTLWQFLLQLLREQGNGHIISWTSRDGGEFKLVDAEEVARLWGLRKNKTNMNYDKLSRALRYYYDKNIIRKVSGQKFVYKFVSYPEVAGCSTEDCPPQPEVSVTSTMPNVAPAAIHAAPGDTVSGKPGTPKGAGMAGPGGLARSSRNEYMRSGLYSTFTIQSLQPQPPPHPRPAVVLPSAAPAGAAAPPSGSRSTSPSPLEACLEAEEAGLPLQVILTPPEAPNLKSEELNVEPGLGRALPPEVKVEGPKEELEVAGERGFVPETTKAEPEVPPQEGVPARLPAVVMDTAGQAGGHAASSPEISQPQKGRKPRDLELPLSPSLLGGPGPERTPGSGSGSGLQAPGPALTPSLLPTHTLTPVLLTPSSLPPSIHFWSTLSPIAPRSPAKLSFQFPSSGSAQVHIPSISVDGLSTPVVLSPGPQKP
# Method in brief: as §1
# GABPA = biological target: T3, GABPA (Homo sapiens, UniProt Q06546 1-454); conditions: protein: recombinant; tags: N-terminal GST; dsDNA, one strand shown
# T3 sequence: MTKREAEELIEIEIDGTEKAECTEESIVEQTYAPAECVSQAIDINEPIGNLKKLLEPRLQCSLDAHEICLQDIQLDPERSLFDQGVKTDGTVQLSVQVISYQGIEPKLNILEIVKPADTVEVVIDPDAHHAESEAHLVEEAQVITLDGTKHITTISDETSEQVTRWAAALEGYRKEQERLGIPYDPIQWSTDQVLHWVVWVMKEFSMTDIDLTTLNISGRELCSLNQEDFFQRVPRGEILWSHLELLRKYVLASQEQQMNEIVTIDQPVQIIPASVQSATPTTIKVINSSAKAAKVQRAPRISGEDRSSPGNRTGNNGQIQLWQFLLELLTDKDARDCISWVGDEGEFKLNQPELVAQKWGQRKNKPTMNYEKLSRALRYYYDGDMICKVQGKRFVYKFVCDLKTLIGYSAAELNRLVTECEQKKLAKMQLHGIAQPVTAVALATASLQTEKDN
# Method in brief: as §1
# ERG = biological target: T4, ERG (Homo sapiens, UniProt P11308 1-479); conditions: protein: recombinant; tags: N-terminal GST; dsDNA, one strand shown
# T4 sequence: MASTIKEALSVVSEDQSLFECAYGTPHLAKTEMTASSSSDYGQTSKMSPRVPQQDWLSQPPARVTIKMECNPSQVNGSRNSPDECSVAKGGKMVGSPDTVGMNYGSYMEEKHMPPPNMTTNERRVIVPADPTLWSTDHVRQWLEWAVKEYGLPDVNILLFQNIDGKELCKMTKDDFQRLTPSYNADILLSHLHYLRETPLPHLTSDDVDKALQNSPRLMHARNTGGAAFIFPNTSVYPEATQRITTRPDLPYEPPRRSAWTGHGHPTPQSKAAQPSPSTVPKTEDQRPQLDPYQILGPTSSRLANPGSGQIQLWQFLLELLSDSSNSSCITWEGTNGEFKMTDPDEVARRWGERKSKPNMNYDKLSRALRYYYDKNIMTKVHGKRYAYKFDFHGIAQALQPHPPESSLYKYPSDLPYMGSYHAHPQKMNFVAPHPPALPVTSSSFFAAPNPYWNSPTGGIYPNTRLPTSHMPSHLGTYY
# Method in brief: as §1
# ELF1 = ELF1 (Homo sapiens, UniProt P32519 1-619); conditions: protein: recombinant; tags: N-terminal GST; dsDNA, one strand shown
# Chain of ELF1 (P32519 whole entry): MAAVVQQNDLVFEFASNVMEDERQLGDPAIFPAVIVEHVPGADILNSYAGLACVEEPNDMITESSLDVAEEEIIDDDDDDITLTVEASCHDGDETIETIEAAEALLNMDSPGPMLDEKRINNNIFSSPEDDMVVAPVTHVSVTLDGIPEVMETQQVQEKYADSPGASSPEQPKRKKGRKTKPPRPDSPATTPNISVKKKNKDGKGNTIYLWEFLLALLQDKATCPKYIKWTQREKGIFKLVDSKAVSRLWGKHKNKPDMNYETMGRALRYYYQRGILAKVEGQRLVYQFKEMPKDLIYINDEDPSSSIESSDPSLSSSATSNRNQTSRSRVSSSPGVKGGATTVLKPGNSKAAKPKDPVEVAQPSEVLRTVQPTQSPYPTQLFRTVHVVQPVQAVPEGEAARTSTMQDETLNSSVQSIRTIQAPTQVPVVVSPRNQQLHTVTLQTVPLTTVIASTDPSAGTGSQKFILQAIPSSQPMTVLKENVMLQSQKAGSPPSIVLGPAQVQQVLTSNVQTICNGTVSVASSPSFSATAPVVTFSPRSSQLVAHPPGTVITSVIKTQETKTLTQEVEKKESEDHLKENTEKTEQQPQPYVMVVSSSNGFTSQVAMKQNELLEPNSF
# Method in brief: as §1
# EHF = biological target: T5, EHF (Homo sapiens, UniProt Q9NZC4 1-300); conditions: protein: recombinant; tags: N-terminal GST; dsDNA, one strand shown
# T5 sequence: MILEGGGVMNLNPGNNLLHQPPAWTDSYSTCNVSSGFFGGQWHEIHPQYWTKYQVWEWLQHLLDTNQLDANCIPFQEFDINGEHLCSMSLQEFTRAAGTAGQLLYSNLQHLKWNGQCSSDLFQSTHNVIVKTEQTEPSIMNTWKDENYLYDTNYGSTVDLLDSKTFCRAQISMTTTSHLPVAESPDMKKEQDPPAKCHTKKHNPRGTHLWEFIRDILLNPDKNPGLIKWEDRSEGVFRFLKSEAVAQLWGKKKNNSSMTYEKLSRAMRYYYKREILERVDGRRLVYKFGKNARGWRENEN
# Method in brief: as §1
# SPI1 = SPI1 (Homo sapiens, UniProt P17947 1-270); conditions: protein: recombinant; tags: N-terminal GST; dsDNA, one strand shown
# Method in brief: as §1
# SPIB = SPIB (Homo sapiens, UniProt Q01892 1-262); conditions: protein: recombinant; tags: N-terminal GST; dsDNA, one strand shown
# Chain of SPIB (Q01892 whole entry): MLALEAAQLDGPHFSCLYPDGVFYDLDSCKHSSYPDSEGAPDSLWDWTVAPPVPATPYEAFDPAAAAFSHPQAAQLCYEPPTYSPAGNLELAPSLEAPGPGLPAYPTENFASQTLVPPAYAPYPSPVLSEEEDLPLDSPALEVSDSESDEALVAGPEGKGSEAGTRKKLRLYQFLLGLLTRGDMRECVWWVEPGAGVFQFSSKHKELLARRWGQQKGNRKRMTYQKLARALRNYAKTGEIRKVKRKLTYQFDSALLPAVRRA
# Method in brief: as §1
# ELK3 = biological target: T6, ELK3 (Homo sapiens, UniProt P41970 1-407); conditions: protein: recombinant; tags: N-terminal GST; dsDNA, one strand shown
# T6 sequence: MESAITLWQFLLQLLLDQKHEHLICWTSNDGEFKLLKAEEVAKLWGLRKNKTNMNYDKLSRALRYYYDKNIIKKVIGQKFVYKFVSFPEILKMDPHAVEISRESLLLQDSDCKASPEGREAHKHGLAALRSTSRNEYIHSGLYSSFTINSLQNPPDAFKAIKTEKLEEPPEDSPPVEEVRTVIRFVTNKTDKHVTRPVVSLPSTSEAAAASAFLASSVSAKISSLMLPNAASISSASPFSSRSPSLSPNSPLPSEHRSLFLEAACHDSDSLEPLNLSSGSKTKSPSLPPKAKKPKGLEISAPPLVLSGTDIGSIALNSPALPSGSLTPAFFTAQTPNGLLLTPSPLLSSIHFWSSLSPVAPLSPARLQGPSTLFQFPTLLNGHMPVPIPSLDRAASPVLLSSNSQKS
# Method in brief: as §1
# FEV = biological target: T7, FEV (Homo sapiens, UniProt Q99581 1-238); conditions: protein: recombinant; tags: N-terminal GST; dsDNA, one strand shown
# T7 sequence: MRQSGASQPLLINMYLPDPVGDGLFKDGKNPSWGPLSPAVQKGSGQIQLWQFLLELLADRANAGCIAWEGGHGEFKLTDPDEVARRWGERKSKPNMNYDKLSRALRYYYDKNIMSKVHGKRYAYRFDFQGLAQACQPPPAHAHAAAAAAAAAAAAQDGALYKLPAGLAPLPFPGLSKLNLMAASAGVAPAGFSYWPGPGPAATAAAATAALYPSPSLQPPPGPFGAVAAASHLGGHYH
# Method in brief: as §1
# ETV5 = ETV5 (Homo sapiens, UniProt P41161 1-510); conditions: protein: recombinant; tags: N-terminal GST; dsDNA, one strand shown
# Chain of ETV5 (P41161 whole entry): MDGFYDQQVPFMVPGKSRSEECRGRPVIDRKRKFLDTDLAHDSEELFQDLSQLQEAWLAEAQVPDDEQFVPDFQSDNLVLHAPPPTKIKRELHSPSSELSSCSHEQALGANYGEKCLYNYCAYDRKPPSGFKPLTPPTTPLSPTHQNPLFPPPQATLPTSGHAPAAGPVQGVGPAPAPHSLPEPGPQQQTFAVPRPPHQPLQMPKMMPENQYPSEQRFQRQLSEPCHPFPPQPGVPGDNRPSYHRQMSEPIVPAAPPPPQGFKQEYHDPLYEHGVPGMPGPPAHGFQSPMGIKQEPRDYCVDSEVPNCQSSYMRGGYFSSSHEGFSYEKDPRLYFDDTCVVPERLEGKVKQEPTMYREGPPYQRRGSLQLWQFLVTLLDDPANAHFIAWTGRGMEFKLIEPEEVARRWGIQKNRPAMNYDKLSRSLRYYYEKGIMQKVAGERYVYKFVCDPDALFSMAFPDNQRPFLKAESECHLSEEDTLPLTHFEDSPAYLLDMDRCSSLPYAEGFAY
# Method in brief: as §1
# HSF1 = HSF1 (Homo sapiens, UniProt Q00613 1-529); conditions: protein: recombinant; tags: N-terminal GST; chain copies: 3; dsDNA, one strand shown
# Chain of HSF1 (Q00613 whole entry): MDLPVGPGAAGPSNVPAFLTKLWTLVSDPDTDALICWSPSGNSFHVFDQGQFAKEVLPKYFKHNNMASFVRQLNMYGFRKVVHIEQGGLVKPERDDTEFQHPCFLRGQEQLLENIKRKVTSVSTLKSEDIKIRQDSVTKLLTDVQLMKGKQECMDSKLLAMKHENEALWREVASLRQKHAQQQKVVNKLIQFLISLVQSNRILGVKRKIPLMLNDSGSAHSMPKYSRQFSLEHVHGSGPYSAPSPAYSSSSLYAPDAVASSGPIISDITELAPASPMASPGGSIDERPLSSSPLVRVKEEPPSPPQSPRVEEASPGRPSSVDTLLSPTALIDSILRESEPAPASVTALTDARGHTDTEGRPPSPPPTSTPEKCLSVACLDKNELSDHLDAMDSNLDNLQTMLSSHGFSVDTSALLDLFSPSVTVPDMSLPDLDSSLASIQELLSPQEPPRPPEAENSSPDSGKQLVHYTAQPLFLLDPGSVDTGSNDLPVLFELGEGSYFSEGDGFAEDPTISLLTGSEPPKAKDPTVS
# Method in brief: as §1
# SPIC = biological target: T8, SPIC (Homo sapiens, UniProt Q8N5J4 1-248); conditions: protein: recombinant; tags: N-terminal GST; dsDNA, one strand shown
# T8 sequence: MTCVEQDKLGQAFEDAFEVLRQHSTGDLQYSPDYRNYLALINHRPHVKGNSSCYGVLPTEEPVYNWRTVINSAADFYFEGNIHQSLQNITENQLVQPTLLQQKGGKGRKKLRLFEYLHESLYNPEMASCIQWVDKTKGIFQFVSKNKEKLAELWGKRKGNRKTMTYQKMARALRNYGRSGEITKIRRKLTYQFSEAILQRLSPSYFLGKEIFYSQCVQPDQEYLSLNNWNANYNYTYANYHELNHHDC
# Method in brief: as §1
# ELF4 = ELF4 (Homo sapiens, UniProt Q99607 1-663); conditions: protein: recombinant; tags: N-terminal GST; dsDNA, one strand shown
# Chain of ELF4 (Q99607 whole entry): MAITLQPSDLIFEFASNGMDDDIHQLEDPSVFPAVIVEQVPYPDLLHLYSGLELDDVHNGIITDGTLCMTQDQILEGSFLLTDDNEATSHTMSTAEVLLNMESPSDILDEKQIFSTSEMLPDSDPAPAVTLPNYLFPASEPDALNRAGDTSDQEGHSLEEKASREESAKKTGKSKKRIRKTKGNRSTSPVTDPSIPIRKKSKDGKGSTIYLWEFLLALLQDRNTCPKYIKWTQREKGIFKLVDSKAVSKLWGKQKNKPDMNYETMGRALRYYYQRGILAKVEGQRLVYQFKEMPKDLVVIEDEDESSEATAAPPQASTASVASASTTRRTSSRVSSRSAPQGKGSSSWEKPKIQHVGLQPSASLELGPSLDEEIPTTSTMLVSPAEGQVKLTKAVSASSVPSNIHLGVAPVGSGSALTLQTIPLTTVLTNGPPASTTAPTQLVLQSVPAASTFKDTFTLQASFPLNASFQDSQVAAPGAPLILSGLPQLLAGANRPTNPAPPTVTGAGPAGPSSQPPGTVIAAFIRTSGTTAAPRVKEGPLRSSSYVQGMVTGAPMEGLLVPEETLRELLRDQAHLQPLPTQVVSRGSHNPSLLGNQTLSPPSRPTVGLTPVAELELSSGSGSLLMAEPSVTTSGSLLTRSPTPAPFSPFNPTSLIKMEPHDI
# Method in brief: as §1
# ELK4 = biological target: T9, ELK4 (Homo sapiens, UniProt P28324-2 1-405); conditions: protein: recombinant; tags: N-terminal GST; dsDNA, one strand shown
# T9 sequence: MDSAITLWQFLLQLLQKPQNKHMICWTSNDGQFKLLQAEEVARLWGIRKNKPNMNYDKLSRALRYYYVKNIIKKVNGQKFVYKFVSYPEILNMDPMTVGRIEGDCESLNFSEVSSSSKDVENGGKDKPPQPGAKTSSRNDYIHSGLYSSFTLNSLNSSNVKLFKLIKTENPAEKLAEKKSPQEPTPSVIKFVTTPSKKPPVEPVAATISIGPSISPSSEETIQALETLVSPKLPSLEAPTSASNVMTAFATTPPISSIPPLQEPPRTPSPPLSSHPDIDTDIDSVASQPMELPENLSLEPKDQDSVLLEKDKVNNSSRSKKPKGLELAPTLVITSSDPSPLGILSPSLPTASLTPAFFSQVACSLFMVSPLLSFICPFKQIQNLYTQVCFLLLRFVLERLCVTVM
# Method in brief: as §1
# ETV2 = biological target: T10, ETV2 (Homo sapiens, UniProt O00321 1-342); conditions: protein: recombinant; tags: N-terminal GST; dsDNA, one strand shown
# T10 sequence: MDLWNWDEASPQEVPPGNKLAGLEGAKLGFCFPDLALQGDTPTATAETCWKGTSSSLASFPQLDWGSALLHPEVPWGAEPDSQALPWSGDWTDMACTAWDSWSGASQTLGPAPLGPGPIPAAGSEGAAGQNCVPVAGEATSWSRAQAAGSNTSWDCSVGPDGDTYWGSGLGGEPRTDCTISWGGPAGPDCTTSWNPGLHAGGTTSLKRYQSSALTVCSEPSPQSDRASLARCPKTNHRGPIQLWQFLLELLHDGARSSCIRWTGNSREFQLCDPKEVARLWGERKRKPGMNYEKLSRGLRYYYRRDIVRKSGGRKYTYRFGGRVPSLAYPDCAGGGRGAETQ
# Method in brief: as §1
# ELF3 = biological target: T11, ELF3 (Homo sapiens, UniProt P78545 1-371); conditions: protein: recombinant; tags: N-terminal GST; dsDNA, one strand shown
# T11 sequence: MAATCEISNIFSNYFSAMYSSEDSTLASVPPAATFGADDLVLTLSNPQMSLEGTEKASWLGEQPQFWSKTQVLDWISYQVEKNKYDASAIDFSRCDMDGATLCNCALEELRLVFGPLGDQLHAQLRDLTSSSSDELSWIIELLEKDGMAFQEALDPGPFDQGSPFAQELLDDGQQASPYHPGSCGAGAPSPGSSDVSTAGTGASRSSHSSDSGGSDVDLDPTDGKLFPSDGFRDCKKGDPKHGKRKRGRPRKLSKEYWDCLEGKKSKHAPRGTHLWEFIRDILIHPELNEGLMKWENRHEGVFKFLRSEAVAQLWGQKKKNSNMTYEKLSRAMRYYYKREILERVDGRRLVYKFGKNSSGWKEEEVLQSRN
# Method in brief: as §1
# CRX = CRX (Homo sapiens, UniProt O43186 1-299); conditions: protein: recombinant; tags: N-terminal GST; dsDNA, one strand shown
# Chain of CRX (O43186 whole entry): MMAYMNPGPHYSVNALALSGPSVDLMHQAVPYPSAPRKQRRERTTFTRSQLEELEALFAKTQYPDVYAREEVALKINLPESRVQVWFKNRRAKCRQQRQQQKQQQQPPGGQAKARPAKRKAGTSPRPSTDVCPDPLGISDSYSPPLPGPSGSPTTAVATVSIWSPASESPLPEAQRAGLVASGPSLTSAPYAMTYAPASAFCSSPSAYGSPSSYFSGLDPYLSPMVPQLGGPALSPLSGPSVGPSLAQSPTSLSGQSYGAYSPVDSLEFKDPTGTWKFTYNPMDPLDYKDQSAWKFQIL
# Method in brief: as §1
# ETV1 = ETV1 (Homo sapiens, UniProt P50549 1-477); conditions: protein: recombinant; tags: N-terminal GST; dsDNA, one strand shown
# Chain of ETV1 (P50549 whole entry): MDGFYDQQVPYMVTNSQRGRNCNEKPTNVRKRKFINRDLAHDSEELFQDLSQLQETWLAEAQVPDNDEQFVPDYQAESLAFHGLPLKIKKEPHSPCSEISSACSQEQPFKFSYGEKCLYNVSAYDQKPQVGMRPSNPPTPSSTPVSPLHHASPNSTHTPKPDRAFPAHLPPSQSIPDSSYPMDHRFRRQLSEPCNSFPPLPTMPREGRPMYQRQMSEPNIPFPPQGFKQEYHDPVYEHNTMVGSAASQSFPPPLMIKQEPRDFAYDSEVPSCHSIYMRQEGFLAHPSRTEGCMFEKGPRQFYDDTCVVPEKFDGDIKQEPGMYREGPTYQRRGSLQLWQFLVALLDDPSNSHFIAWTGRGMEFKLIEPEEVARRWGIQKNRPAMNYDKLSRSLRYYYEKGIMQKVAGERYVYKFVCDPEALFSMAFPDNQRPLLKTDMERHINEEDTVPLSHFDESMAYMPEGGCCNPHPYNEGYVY
# Method in brief: as §1
sequence,measurement,setting,value
TACTCC,binding signal,FLI1,"1.3 fold enrichment (6-mer frequency, TF over GST control)"
same,binding signal,ELK1,"1.2 fold enrichment (6-mer frequency, TF over GST control)"
same,binding signal,GABPA,"1.49 fold enrichment (6-mer frequency, TF over GST control)"
same,binding signal,ERG,"1.35 fold enrichment (6-mer frequency, TF over GST control)"
same,binding signal,ELF1,"1.37 fold enrichment (6-mer frequency, TF over GST control)"
same,binding signal,EHF,"1.26 fold enrichment (6-mer frequency, TF over GST control)"
same,binding signal,SPI1,"1.24 fold enrichment (6-mer frequency, TF over GST control)"
same,binding signal,SPIB,"1.23 fold enrichment (6-mer frequency, TF over GST control)"
same,binding signal,ELK3,"1.44 fold enrichment (6-mer frequency, TF over GST control)"
same,binding signal,FEV,"1.25 fold enrichment (6-mer frequency, TF over GST control)"
same,binding signal,ETV5,"1.27 fold enrichment (6-mer frequency, TF over GST control)"
same,binding signal,HSF1,"1.18 fold enrichment (6-mer frequency, TF over GST control)"
same,binding signal,SPIC,"1.23 fold enrichment (6-mer frequency, TF over GST control)"
same,binding signal,ELF4,"1.26 fold enrichment (6-mer frequency, TF over GST control)"
same,binding signal,ELK4,"1.19 fold enrichment (6-mer frequency, TF over GST control)"
same,binding signal,ETV2,"1.25 fold enrichment (6-mer frequency, TF over GST control)"
same,binding signal,ELF3,"1.11 fold enrichment (6-mer frequency, TF over GST control)"
same,binding signal,CRX,"1.26 fold enrichment (6-mer frequency, TF over GST control)"
same,binding signal,ETV1,"1.24 fold enrichment (6-mer frequency, TF over GST control)"

# From publication PMC7862700, “An all-to-all approach to the identification of sequence-specific readers for epigenetic DNA modifications on cytosine”
